Experimental data as given in PubChem BioAssay (Tox21).
“And” between values parts separate entries of the source, which are not always exact repeats. Identical values can stand only once. Results filed as inconclusive are left out. Entries that show only a call come without a potency. The source made the active and inactive calls. Unless noted, calls follow the shape of the dose curve; as a rule, active = well fitted curve in the direction sought with a large enough effect in the repeat runs; inconclusive = weak or mixed curves; inactive = no such curve, though single readings can be large; an effect the other way counts as inactive or inconclusive.

Columns and labels:
[1] = qHTS assay to identify small molecule antagonists of the estrogen related receptor (ERR) signaling pathway from Tox21 library - cell viability counter screen (AID 1224834); also: nearly all actives have a fitted effect of over 30% in size; also: potency is read from the fitted curve at half-maximal effect
Summary of the method: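 CellTiter-Fluor fluorescence measured; ERR cells; 17.5 h compound incubation at 37 C; 30 min reagent step.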

[2] = qHTS assay to identify small molecule agonists of the constitutive androstane receptor (CAR) signaling pathway - cell viability counter screen (AID 1224836); also: nearly all actives have a fitted effect of over 45% in size; also: potency is read from the fitted curve at half-maximal effect
Summary of the method: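 Cells were seeded and incubated 4 hrs. Compounds were added across 15 concentrations together with PK11195 at 0.75 uM final. Plates were incubated 23 hrs at 37 C. CellTiter-Fluor was added and fluorescence measured.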

[3] = qHTS assay to identify small molecule antagonists of the constitutive androstane receptor (CAR) signaling pathway - cell viability counter screen (AID 1224837); also: nearly all actives have a fitted effect of over 45% in size; also: potency is read from the fitted curve at half-maximal effect
Summary of the method: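 Using CellTiter-Fluor, viability is scored in HepG2 cells stably carrying hCAR and a 2.2kb CYP2B6 reporter after 23 hr compound exposure across 15 concentrations, with CITCO present at 50 nM.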

[4] = target: Nuclear receptor subfamily 1 group I member 3 (Homo sapiens) (UniProt Q14994); assay: qHTS assay to identify small molecule antagonists of the constitutive androstane receptor (CAR) signaling pathway (AID 1224838);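 also: HepG2 cells stably expressing hCAR with CYP2B6 luciferase reporter stimulated by CITCO; nearly all actives have a fitted effect of over 40% in size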
Sequence of Nuclear receptor subfamily 1 group I member 3 (Homo sapiens) (Q14994 whole entry, looked up): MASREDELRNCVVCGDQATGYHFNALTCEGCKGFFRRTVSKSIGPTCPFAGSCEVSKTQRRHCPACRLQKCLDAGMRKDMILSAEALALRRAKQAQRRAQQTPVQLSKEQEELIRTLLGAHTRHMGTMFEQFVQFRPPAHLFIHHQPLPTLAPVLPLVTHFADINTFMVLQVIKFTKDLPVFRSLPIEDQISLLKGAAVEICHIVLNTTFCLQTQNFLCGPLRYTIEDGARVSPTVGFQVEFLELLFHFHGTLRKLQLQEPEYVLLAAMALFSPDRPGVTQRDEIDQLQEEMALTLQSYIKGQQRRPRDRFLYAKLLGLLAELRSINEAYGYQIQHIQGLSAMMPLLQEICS
Summary of the method: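 Reporter luminescence was quantified after 24 h exposure of hCAR/CYP2B6-2.2kb double-stable HepG2 cells to compounds at 15 concentrations in the presence of 50 nM CITCO final.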

[5] = target: Nuclear receptor subfamily 1 group I member 3 (Homo sapiens) (UniProt Q14994); assay: qHTS assay to identify small molecule agonists of the constitutive androstane receptor (CAR) signaling pathway (AID 1224839); also: potency is read from the fitted curve at half-maximal effect; nearly all actives have a fitted effect of over 15% in size
Summary of the method: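 Cells were plated and incubated 4 hrs, then dosed with compounds at 15 concentrations. PK11195 was added to 0.75 uM final. After 24 hrs at 37 C, luciferase luminescence was measured.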

[6] = qHTS assay to identify small molecule antagonists of the estrogen related receptor signaling pathway with the pleiotropic PPARgamma coactivator (PGC) from Tox21 10K library - cell viability counter screen (AID 1224840; active = well fitted cell-killing curve with a large enough effect in the repeat runs, not every such curve was filed as active; also: nearly all actives have a fitted effect of over 40% in size)
Summary of the method: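 Here the PGC/ERR cells serve as a cytotoxicity control: they are exposed to compounds for 17.5 hours at 37 C, and live-cell signal is quantified using CellTiter-Fluor fluorescence.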

[7] = target: Thyrotropin receptor (Homo sapiens) (UniProt P16473); assay: qHTS assay to identify small molecule agonists of the thyroid stimulating hormone receptor (TSHR) signaling pathway (AID 1224843; calls by dose curve; also: nearly all actives have a fitted effect of over 45% in size)
Sequence of Thyrotropin receptor (Homo sapiens) (P16473 whole entry, looked up): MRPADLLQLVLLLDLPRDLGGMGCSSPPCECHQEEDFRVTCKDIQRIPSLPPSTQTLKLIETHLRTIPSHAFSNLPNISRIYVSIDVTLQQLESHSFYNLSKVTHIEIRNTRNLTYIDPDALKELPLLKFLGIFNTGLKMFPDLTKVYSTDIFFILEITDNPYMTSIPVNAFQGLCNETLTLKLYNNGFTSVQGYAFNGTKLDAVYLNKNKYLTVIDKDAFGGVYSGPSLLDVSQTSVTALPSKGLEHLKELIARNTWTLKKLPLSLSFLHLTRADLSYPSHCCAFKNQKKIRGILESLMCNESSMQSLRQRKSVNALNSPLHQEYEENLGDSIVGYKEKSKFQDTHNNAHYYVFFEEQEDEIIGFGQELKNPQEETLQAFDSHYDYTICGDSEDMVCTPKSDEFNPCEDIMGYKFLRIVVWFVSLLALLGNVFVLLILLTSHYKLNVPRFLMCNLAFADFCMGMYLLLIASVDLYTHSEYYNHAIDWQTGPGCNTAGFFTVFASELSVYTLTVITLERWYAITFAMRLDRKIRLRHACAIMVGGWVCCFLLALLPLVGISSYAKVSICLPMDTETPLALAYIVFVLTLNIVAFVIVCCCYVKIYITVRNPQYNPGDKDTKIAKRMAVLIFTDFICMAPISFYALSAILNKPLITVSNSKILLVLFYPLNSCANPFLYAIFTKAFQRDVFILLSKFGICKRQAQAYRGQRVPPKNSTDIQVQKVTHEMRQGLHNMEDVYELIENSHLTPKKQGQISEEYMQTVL
Summary of the method: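 Cell line HEK293 with TSHR; density 800/well. Exposure 30 min RT. Readout HTRF cAMP (cAMP-d2/anti-cAMP-cryptate), 1 h RT before reading.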

[8] = target: Luciferin 4-monooxygenase (Photinus pyralis) (UniProt P08659); assay: qHTS assay to identify small molecule inhibitors of firefly luciferase (AID 1224835); also: potency is read from the fitted curve at half-maximal effect; nearly all actives have a fitted effect of over 25% in size
Sequence of Luciferin 4-monooxygenase (Photinus pyralis) (P08659 whole entry, looked up): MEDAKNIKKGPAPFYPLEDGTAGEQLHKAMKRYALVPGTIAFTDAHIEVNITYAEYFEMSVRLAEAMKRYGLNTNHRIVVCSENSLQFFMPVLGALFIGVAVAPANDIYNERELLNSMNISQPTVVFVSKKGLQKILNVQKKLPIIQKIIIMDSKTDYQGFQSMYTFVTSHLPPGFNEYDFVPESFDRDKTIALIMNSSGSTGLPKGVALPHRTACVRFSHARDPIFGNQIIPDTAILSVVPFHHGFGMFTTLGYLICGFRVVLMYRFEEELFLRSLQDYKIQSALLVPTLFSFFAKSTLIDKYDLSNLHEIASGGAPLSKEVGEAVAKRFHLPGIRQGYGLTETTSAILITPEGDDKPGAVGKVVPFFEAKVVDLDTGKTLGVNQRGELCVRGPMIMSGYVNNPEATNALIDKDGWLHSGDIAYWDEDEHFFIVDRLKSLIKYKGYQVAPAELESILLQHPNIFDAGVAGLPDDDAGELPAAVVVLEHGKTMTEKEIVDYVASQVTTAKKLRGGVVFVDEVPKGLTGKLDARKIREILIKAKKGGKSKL
Summary of the method: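 Quantitative HTS format; KM concentrations of both substrates. Purified P. pyralis FLuc activity quantified from luminescence images.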

[9] = qHTS assay to identify small molecule antagonists of the estrogen related receptor signaling pathway with the pleiotropic PPARgamma coactivator (PGC) from Tox21 10K library (AID 1224841; call rule not given here; also: actives are mostly falling curves and most rising ones were filed inactive; nearly all actives have a fitted effect of over 50% in size; also: potency is read from the fitted curve at half-maximal effect)
Summary of the method: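 Each well held 2,000 PGC/ERR cells, pre-incubated six hours (37 C, 5% CO2). Test substances in DMSO were added by pin tool and left for 18 h at 37 C before luciferase detection by One-Glo.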

[10] = qHTS assay to identify small molecule agonists of the estrogen related receptor signaling pathway with the pleiotropic PPARgamma coactivator (PGC) from Tox21 10K library (AID 1224842); also: nearly all actives have a fitted effect of over 15% in size
Summary of the method: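 PGC/ERR reporter cells (NTP line) were seeded 2,000 per well, rested 6 h at 37 C/5% CO2, then pin-dosed with compounds in DMSO for 18 h at 37 C; luciferase read by One-Glo luminescence after 30 min at room temperature.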

| Structure (SMILES) | Potency [1] | Potency [2] | Potency [3] | Potency [4] | Potency [5] | Potency [6] | Potency [7] | Potency [8] | Potency [9] | Potency [10] |
| --- | --- | --- | --- | --- | --- | --- | --- | --- | --- | --- |
| c1ccc2c(c1)-c1cccc3cccc-2c13 | inactive | inactive | inactive | inactive | 34.7 µM (active) and 30.6 µM (active) | inactive | inactive | – | – | – |
| CCCCCCCCn1sccc1=O | 27.4 µM (active) and 16.1 µM (active) | 61.3 µM (active) and 25.5 µM (active) | 30.7 µM (active) and 5.71 µM (active) | – | – | – | – | 35.7 µM (active) and 41.8 µM (active) | 30.7 µM (active) | inactive |
| CC(C)c1ccc(NC(=O)N(C)C)cc1 | – | inactive | inactive | inactive | 48.5 µM (active) | inactive | inactive | 71 µM (active) | inactive | – |
